Measured values taken from PubChem BioAssay AID1851 (National Center for Advancing Translational Sciences (NCATS), 2009).
About 2,600 (16%) of roughly 16,000 compounds were called active. Roughly 20% stayed inconclusive and do not appear here. Calls come from the whole dose curve; as a rule, active = well fitted curve in the direction sought with a large enough effect; inconclusive = small, poorly fitted or top-dose-only effect, or effect the other way; inactive = no such curve, though single readings can be large or run the other way. Only a sample is shown. Some compounds were tested as several samples or in several runs, with calls that do not always agree.

The compounds below were run against Cytochrome P450 2D6 (Homo sapiens) (UniProt P10635) (assay: Cytochrome panel assay with activity outcomes). Conditions: recombinant CYP, pro-luciferin dealkylation, luminescence, p450-cyp2d6; series mostly up to 57.1 µM; activity, negative = inhibition: at the top concentration.
% is set by controls: 0 for no effect and ±100 for the full control effect.

Chain of Cytochrome P450 2D6 (Homo sapiens) (P10635 whole entry, looked up): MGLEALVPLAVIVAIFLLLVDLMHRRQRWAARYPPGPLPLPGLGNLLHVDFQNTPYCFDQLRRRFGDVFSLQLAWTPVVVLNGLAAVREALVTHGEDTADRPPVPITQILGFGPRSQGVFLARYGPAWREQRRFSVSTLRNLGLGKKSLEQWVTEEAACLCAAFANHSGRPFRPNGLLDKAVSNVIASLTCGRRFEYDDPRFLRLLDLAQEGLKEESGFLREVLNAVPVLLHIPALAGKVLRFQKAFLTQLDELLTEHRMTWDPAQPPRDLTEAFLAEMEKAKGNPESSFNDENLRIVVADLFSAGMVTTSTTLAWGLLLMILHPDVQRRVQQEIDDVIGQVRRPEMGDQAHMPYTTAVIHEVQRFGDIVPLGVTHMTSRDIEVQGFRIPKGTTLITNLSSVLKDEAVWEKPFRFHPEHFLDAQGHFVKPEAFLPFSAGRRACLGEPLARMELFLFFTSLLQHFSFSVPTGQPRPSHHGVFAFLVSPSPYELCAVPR

Structure (SMILES) | AC50 | activity, negative = inhibition
COc1ccc2[nH]cc(CCNc3ccnc(-c4ccccc4C)n3)c2c1 | 2.51 µM (active) | –
Cc1ccc(S(=O)(=O)NC(=O)OC23COCN2COC3)cc1 | – | 18.1% [at 11.4 µM] (inactive)
Oc1cc(O)c2c(c1)O[C@@H](c1ccc(O)c(O)c1)[C@H](O[C@@]1(c3cc(O)c(O)c(O)c3)Oc3cc(O)cc(O)c3[C@H](O)[C@@H]1O)C2 | – | -0.664% [at 11.4 µM] (inactive)
O=C(O)[C@@H]1[C@@H](C(=O)Nc2ncccn2)[C@@H]2C=C[C@@H]1O2 | – | 15.2% [at 11.4 µM] (inactive)
CN(C)Cc1ccccc1-c1nc(NCc2ccccc2)c2ccccc2n1 | 20 µM (active) | –
COc1ccc2cc(CCC(C)=O)ccc2c1 | – | -4.42% [at 25.6 µM] (inactive)
COc1ccc(Br)cc1C(=O)Nc1ccc(Cc2ccncc2)cc1 | 0.0398 µM (active) | –
Cc1ccc(NC(=O)c2cc(N3C(=O)C4CC=CCC4C3=O)ccc2N2CCOCC2)cc1Cl (stereo not given) | – | -12.8% (inactive)
COC(=O)c1c(C)[nH]c(C)c1C(=O)c1ccccc1Cc1ccccc1 | – | -2.67% (inactive)
c1ccc2[nH]c(NC3=NCCC3)nc2c1 | – | -17.9% (inactive)
CCCCCCCCCCCCCCCCCCOC[C@@H](COP(=O)([O-])OCC[N+](C)(C)C)OC | – | 3.16% (inactive)
CCOc1ccc(/C(O)=C2\C(=O)C(=O)N(CCOCCO)C2c2ccccc2OC)cc1 (stereo not given) | – | -1.52% (inactive)
O=C(COc1ccc([N+](=O)[O-])cc1)Nc1ccc(C(=O)NCc2cccnc2)cc1 | 3.16 µM (active) | –
CC(=O)Nc1ccc(-c2cc(C(=O)O)c3cc4ccccc4cc3n2)cc1 | – | -6.98% [at 11.4 µM] (inactive)
COc1cc(/C=N/NC(=O)c2cccnc2)ccc1OC(=O)c1ccc2c(c1)OCO2 | – | 10.4% (inactive)
NC1=C(O)C(=O)[C@H](c2c[nH]c3ccc(OCc4ccccc4)cc23)O1 | – | -2.34% [at 11.4 µM] (inactive)
C=CC[C@@H]1C=C[C@H](O/N=C(\C)CCN2CCCCc3nc(C)c(C)cc32)[C@H](CO)O1 | 3.98 µM (active) | –
COCCNC(=O)c1onc(CSc2cccc(Cl)c2)c1C(=O)O | – | 17.7% (inactive)
CC(=O)COc1ccc2c(C)c(C)c(=O)oc2c1 | – | -13.3% (inactive)
Cc1ccc(COc2coc(CO)cc2=O)cc1 | – | 13.9% (inactive)
COc1cccc(C(C#N)N2N=C(C)CC2(C)C)c1O (stereo not given) | – | -3.53% (inactive)
CCOC(=O)C(=CNc1cccc(C)c1C)C(=O)OCC | 1.58 µM (active) | –
CCOC(=O)C1CCN(C(=O)C2CCN(c3nc4ccc(OC)cc4s3)CC2)CC1 | – | -25.3% (inactive)

Structure (SMILES) | AC50 | activity, negative = inhibition
COC(=O)N1CCC2(CC1)CCN(c1cccc(-c3ccccc3)c1)CC2 | – | -12.4% (inactive)
CCCCNC(=O)C(=O)NC(C)CCc1ccccc1 (stereo not given) | – | 26.5% (inactive)
O=C(NCC1COc2ccccc2O1)C1CCN(S(=O)(=O)c2cccc3nsnc23)CC1 (stereo not given) | 3.55 µM (active) | –
OC[C@@H]1O[C@@H](O)[C@H](N=Cc2ccc3c(c2)OCO3)[C@@H](O)[C@@H]1O | – | 0.161% [at 11.4 µM] (inactive)
Cn1c(=O)c(-c2ccc(Cl)cc2)nc2cnc(Nc3ccccc3)nc21 | – | -3.12% (inactive)
CCCCCCCCCCCCCCSCC(=O)O | – | 13.5% (inactive)
C#CCCCO/N=C1/[C@H]2O[C@@H]2[C@@H](O)[C@H]2[C@H]1CCn1c(=O)n([C@@H](CC)c3ccccc3)c(=O)n12 | – | -15.4% [at 11.4 µM] (inactive)
CCC(Sc1nc2n[nH]c(C)c2c(=N)n1-c1cccc(Cl)c1)C(=O)NCCOC (stereo not given) | – | -29.6% (inactive)
CCCC[C@]1(C2CCCC2)Cc2cc(OCC(=O)O)c(Cl)c(Cl)c2C1=O | – | 2.96% (inactive)
CCCCCCCCCCCCCCC[C@@H](O)[C@@H](N)CO | 7.94 µM (active) | –
COc1cc(/C=N/NC(=O)c2cccs2)ccc1OCc1ccccc1 | – | -7.01% (inactive)
CC(C)N(CCC(=O)c1ccc2ccccc2c1)Cc1ccccc1 | 2 µM (active) and inactive | –
O=S(=O)(c1ccccc1)N1CCC2(CCCN(c3ccccn3)C2)CC1 | 12.6 µM (active) | –
Cn1sc(NC(=O)c2ccccc2)nc1=O | – | -0.613% (inactive)
COCCCN1C(=O)C(=O)/C(=C(/O)c2ccc(OC(C)C)c(C)c2)C1c1ccncc1 (stereo not given) | – | 5.89% (inactive)
CC(C)[C@H](CO)Nc1nc(Nc2ccc(C(=O)O)c(Cl)c2)c2ncn(C(C)C)c2n1 | – | 2.31% (inactive)
Cc1cc(C)c(S(=O)(=O)N2CCN(c3ccc([N+](=O)[O-])c(NCc4ccco4)c3)CC2)c(C)c1 | – | 9.58% (inactive)
COc1cccc(Cn2c(=O)c(-c3cccs3)nc3cnc(Nc4cccc(OC)c4)nc32)c1 | – | 9.04% (inactive)
Cc1cccc(NC(=S)N/N=C/c2ccc([N+](=O)[O-])s2)c1 | – | -9.95% (inactive)
O=C(CSC1=NCCS1)N1CCN(c2ccc(Cl)cc2)CC1 | – | -27.3% (inactive)
CCOC(=O)c1cnc2cc(-c3ccc(C(C)(C)C)cc3)nn2c1N | – | -11.3% (inactive)
Nc1ccc(-c2ccc(Nc3cc(S(=O)(=O)O)c(N)c4c3C(=O)c3ccccc3C4=O)cc2)c(S(=O)(=O)O)c1 | – | 6.34% [at 11.4 µM] (inactive)
